These results are taken from PMC4552634, “A New Set of Chemical Starting Points with Plasmodium falciparum Transmission-Blocking Potential for Antimalarial Drug Discovery” (PLoS ONE, 2015).

The subject of this assay is P. falciparum stage V gametocytes. On the set-up: BacTiter-Glo ATP luminescence viability of purified stage V gametocytes in 384-well plates, per cent inhibition versus DMSO. Conditions: 48 h, 5 µM, inhibitor.

Where two headings read alike, the source gives them in different places. About 3,200 (25%) of roughly 13,000 compounds showed an effect of 50% or more. This is one part of the list.

By % Inhibition is commonly meant the relative decrease from the control value, in per cent. For `COc1ccc(Nc2nc(NCc3ccco3)c3ccccc3n2)cc1.Cl` [TCMDC-124562], the “% Inhibition” value was 32.58%.
Same read-out and setting: the figure for `Cc1cc(N(C)C)nc(Nc2ccc(NC(=O)c3ccc(F)cc3)cc2)n1` [TCMDC-124723] is 5.364%.
The same measure, in the same setting: the same measure for `CC(C)(CNC(=O)[C@@H]1CCCN(CCOc2ccc(Cl)cc2)C1)c1nc(-c2ccc(Cl)c(O)c2)c(-c2ccncc2)[nH]1` [TCMDC-141125]: 7.649%; for `CCCNC(=O)Nc1ccc(N(C)c2ccnc(NC3CC3)n2)cc1` [TCMDC-138764]: 12.51%; for `NC1=NC(c2ccccc2)(c2ccccc2)C(=O)N1CCOc1ccccc1` [TCMDC-136493]: -46.39%.
The same measure, in the same setting: the figure for `COc1ccc(NC(=O)[C@H](Cc2ccccc2)Nc2cc(C)nc(NCCc3ccccc3)n2)cc1` [TCMDC-134774] is 119.9%; for `O=C(O)c1ccc2c(c1)N(C(=O)CNCc1ccc(F)cc1)CC(=O)N2CCCc1ccccc1` [TCMDC-140379] it is -9.998%.
`CCCCCCn1c(Sc2ccc(C#N)c([N+](=O)[O-])c2)nnc1-c1ccc(Cl)cc1` [TCMDC-135599]: the “% Inhibition” value was 28.19%.
For `O=C(/C=C/c1cccc(Cl)c1)NC1CCC(CN2CCC(c3c[nH]c4ccccc34)CC2)CC1` (centres unmarked) [TCMDC-139700], the “% Inhibition” value (% Inhibition) is 105.2%.
For the compound `CC(C)N1CCN(c2ccc(OCCCCN3CCN(c4cccc(Cl)c4Cl)CC3)c(C(F)(F)F)c2)CC1` [TCMDC-136646], the “% Inhibition” value was -6.976%.
On the same count and under the same terms, the same measure for `Fc1ccc2nc(-c3ccc(-c4cccc(CN5CCCCC5)c4)cc3)[nH]c2c1` [TCMDC-133896]: -18.48%.
With `N#Cc1cc(C(=O)Nc2ccccc2)c(N)nc1SCC(=O)Nc1ccc(Br)cc1` [TCMDC-124873], the “% Inhibition” value is recorded as -53.64%.
As to `COc1ccc2nc3cc(Cl)ccc3c(N)c2c1.Cl` [TCMDC-125835], the “% Inhibition” value worked out at 124.4%.
In the case of `O=C1COC2(CN1C1CCN(Cc3ccc(O)cc3Cl)C1)c1ccccc1-c1ccccc12` (centres unmarked) [TCMDC-136341], the “% Inhibition” value is recorded as 24.28%.
For `COc1cc(Cc2cnc(N)nc2N)cc(OCCCS(=O)(=O)O)c1OC` [TCMDC-137357], the “% Inhibition” value was -4.274%.
The same measure, in the same setting: the same measure for `CN1CCN(c2ccc(Nc3c(C(N)=O)cnc4cc(-c5ccoc5)ccc34)cc2)CC1.Cl` [TCMDC-135440]: -93.68%; for `CC(C)(C)NCCN(Cc1ccc(-c2ccc(C(F)(F)F)cc2)cc1)C(=O)Cn1c(SCc2ccc(F)cc2)nc(=O)c2c1CCC2` [TCMDC-140978]: 110.1%; for `NC1CCCN(Cc2cccc(-c3ccc(-c4nc5ccc(F)cc5[nH]4)cc3)c2)C1` (centres unmarked) [TCMDC-133855]: 20.47%.
Same read-out and setting: the figure for `CC1CCCN(c2ccc(NC(=O)c3cccs3)cc2[N+](=O)[O-])C1` (centres unmarked) [TCMDC-124625] is 1.853%; for `CCCCc1cc(NCc2ccncc2)nc(Nc2ccc(OC)cc2)n1` [TCMDC-134010] it is -13.59%.
Still for that read-out and setting: the same measure for `c1ccc(OCCCCN2CCCCC2)cc1` [TCMDC-124256]: 16.85%; for `CC(C)CCNCC(O)Cn1c2ccc(Cl)cc2c2cc(Cl)ccc21` (centres unmarked) [TCMDC-125673]: 69.1%.
`COC(=O)c1ccc(CC(C)NCC(O)c2ccc(F)c(Cl)c2)cc1` (stereo not drawn) [TCMDC-131517]: the “% Inhibition” value is on record as 4.686%.
Same read-out and setting: the same measure for `O=c1c2c([nH]c3cc(Cl)ccc13)CCCC2` [TCMDC-123504]: 42.94%.
Same read-out and setting: the same measure for `COc1ccc2ncc(OC)c(CCN3CC[C@@H](NCc4ccc5c(n4)NC(=O)CS5)[C@H](O)C3)c2n1` [TCMDC-134668]: 10.18%; for `Cc1cc(C)c2cc(CNCCCNc3nc4ccccc4[nH]3)[nH]c2c1` [TCMDC-140069]: 42.15%; for `CN(C)S(=O)(=O)c1ccc(N2CCN(CCC3(c4cccc(F)c4)CCN(C(=O)C(C)(C)C)CC3)CC2)c2nonc12` [TCMDC-135887]: 8.489%.
Take `CCOC(=O)N1CCN(CCCCCNc2cc(C)nc(/N=C(\N)Nc3ccc(Cl)cc3)n2)CC1` [TCMDC-138013]: the “% Inhibition” value turned out to be 60.55%.
As to `CN(c1ccccc1)c1ccnc(/N=C(\N)Nc2ccc(Cl)cc2)n1` [TCMDC-138941], the “% Inhibition” value was 49.31%.
For the compound `CN1CCCCC1CCc1cc(C(=O)Nc2ccc(-c3ccc(O)cc3)cc2)ccc1O` (stereo not drawn) [TCMDC-132103], the “% Inhibition” value was -69.36%.
As for `Cc1cccc2nc(-c3ccc(-c4ccc(CN5CCCC(N)C5)cc4)s3)[nH]c12.O=C(O)C(F)(F)F` (centres unmarked) [TCMDC-133864], the “% Inhibition” value is recorded as 61.01%.
The same measure, in the same setting: the same measure for `COc1ccc2c(NN=Cc3cccc(Cl)c3)cc(C)nc2c1` [TCMDC-142080]: 55.62%.
Regarding `CNC(=O)NC1CCN(Cc2c(-c3cccs3)nc3ccccc3c2C(=O)N[C@@H](C)C2CCCCC2)CC1` [TCMDC-141689], the “% Inhibition” value was found to be 58%.
The same measure, in the same setting: the same measure for `COc1ccc(OCCON)cc1` [TCMDC-123473]: 14.77%; for `O=[N+]([O-])c1ccc(-c2ccc(C=NNc3nc(Nc4ccccc4)nc(Nc4ccccc4)n3)o2)cc1` [TCMDC-124230]: -25.78%; for `O=C(NC1CCN(Cc2cccc(C(F)(F)F)c2)CC1)c1ccc(-c2cccc(Cl)c2)s1` [TCMDC-134364]: 25.17%.
`O=C(/C=C/c1ccc(Cl)c(Cl)c1)NCCCCCN1CCC(NC(=O)Nc2cc(F)cc(F)c2)CC1` [TCMDC-135715]: the “% Inhibition” value is -53.24%.
The same measure, in the same setting: the same measure for `O=C(Nc1ccc(C(F)(F)F)cc1)c1cccc(S(=O)(=O)NC2CCN(Cc3ccccc3)C2)c1` (stereo not drawn) [TCMDC-132484]: -13.38%.
Same read-out and setting: the figure for `CN1CCCC1CCNCc1cccc(-c2cnc(N(C)C3CCCCC3)nc2)c1` (centres unmarked) [TCMDC-133141] is 75.89%; for `COc1ccc2nc(N)nc(C)c2c1` [TCMDC-123907] it is 15.32%.
Same read-out and setting: the same measure for `C=C[C@]1(C)C[C@@H](OC(=O)NC(=O)C2CCN(C(=O)CSc3ccccc3)CC2)[C@]2(C)[C@H](C)CC[C@]3(CCC(=O)[C@H]32)[C@@H](C)[C@@H]1O` [TCMDC-139971]: 14.26%; for `Cc1cc(NC(=O)NCCN2CCC(NC(=O)c3ccc(C(F)(F)F)cc3)CC2)c2ccccc2n1` [TCMDC-136174]: -43.73%.
Consider `CC(=O)N1CCN(c2ccc(NC(=O)c3oc(-c4ccccc4)nc3C(F)(F)F)cn2)CC1` [TCMDC-135142], for which the “% Inhibition” value is on record as -12.47%.
In the case of `COc1ccccc1NC(=O)OC(COc1ccc(N)cc1)CN1CC=C(c2ccccc2)CC1` (centres unmarked) [TCMDC-136486], the “% Inhibition” value was 60.38%.
Take `O=C(/C=C/c1cccc(Cl)c1)NC1CCC(CN2CCC(c3c[nH]c4ccccc34)CC2)CC1` (centres unmarked) [TCMDC-139715]: the “% Inhibition” value (% Inhibition) was found to be 101.4%.
`S=C(NN=Cc1ccccn1)NC1CC2C=CC1C2` (centres unmarked) [TCMDC-125752]: the “% Inhibition” value is 132.2%.
Turning to `Cc1nc(N)nc(N)c1CCCOc1ccccc1Cl` [TCMDC-137929], the “% Inhibition” value is 3.372%.
The same measure, in the same setting: the figure for `Cc1cccc2[nH]c(-c3cccc(-c4ccc(NC(=O)Nc5ccsc5)cc4)c3)nc12` [TCMDC-133211] is 22.09%; for `CCCCCCCC1CC(CC(=O)Nc2ccnc3ccc(OC)cc23)CN1` (stereo not drawn) [TCMDC-139305] it is 20.34%; for `O=c1[nH]ccc2nc(N[C@@H]3CCNC3)nc(Nc3cccc(S(=O)(=O)N4CCOCC4)c3)c12` [TCMDC-135047] it is 89.83%.
The same measure, in the same setting: the same measure for `c1ccc2c(NCCc3c[nH]cn3)c3ccccc3nc2c1` [TCMDC-124424]: 5.484%.
Same read-out and setting: the same measure for `Cc1ccc(C2CCN(CCCCNC(=O)c3ccc(-c4ccc(C#N)cc4)cc3)CC2)c(O)c1` [TCMDC-138658]: -70.86%; for `Cc1ccnc(Nc2nc(-c3ccccn3)cs2)c1` [TCMDC-125769]: 115.7%.
